Many of the other results were omitted from the sample, so hits are more common in it than they were.
Giardia FBPA inh = Giardia lamblia aldolase inhibition | A8B2U2 | purified Giardia FBPA | Potency, µM (highest dose often 59.6 µM), hits mostly inhibitors | 290,000 compounds, 0.71% hits | AID 2451; also: nearly all actives have a fitted effect of over 55% in size
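Giardia FBPA (40 nM reagent) was preincubated 10 min at RT with compound (up to 57.5 uM final), then substrate plus GAPDH/TPI/NAD/arsenate coupling system with diaphorase/resazurin was added; resorufin fluorescence (525/598 nm) was read after 20 min.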
Shiga inhibitor = inhibitors of Shiga toxin in Vero cells; inhibition, % at 38.7 µM; AID 2315; 290,000 compounds, 9.2% hits; Vero cells, Shiga toxin protein synthesis inhibition reporter; in the data active = inhibition mostly above about 28%, no sharp cut-off; inactive = mostly below about 43%
Sm TGR block = S. mansoni TGR enzyme inhibition. 360,000 compounds, 3% hits. Potency, µM (highest dose often 114 µM), hits mostly inhibitors. purified TGR, DTNB reduction, TNB absorbance 405 nm. Q962Y6; also: nearly all actives have a fitted effect of over 60% in size
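Kinetic colorimetric format: TGR-catalysed, NADPH-driven DTNB reduction monitored via TNB absorbance. Enzyme dispensed at 20 nM; compound exposure 15 min at room temperature before reaction start.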
LmPK inh = LmPK (Leishmania mexicana) enzyme inhibition; Q27686; purified LmPK, Kinase-Glo ATP luminescence, 1 h; Potency, µM (highest dose often 57.5 µM), actives largely listed as inhibitors; 290,000 compounds, 0.37% hits; AID 1721
Target sequence (Q27686 whole entry, looked up): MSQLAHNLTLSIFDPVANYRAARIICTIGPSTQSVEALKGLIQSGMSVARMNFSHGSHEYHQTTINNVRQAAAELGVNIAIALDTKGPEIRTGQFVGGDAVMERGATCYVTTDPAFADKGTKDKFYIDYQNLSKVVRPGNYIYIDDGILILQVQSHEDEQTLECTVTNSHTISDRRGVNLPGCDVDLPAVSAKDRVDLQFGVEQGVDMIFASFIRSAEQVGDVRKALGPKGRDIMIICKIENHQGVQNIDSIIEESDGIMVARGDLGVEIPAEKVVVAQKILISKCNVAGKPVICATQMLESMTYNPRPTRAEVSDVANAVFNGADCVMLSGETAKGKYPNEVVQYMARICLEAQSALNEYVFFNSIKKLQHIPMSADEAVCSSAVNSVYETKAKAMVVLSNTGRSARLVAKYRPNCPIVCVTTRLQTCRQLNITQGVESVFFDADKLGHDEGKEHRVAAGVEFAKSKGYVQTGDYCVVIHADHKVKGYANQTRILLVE
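Purified LmPK (0.1 nM) with 0.5 mM PEP and 0.1 mM ADP in imidazole buffer pH 7.2 with MgCl2/KCl, 1 h at room temperature. ATP formed was read by luciferase luminescence and normalized to no-enzyme and uninhibited controls.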
Cycloheximide cs = counter-screen for Shiga toxin inhibitors: cycloheximide protein synthesis inhibition; cell reporter, cycloheximide protein synthesis inhibition counterscreen; max response, %; 300,000 compounds, 12% hits; in the data active = max response mostly above about 13%, no sharp cut-off; inactive = mostly below about 14%; also: read at 38.3 µM for the half of the compounds with a filed dose
Tb PYK inh = blocks Trypanosoma brucei pyruvate kinase | Q57TT1 | TbPYK enzyme, Kinase-Glo Plus ATP luminescence, 45 min | Potency, µM (titrated, usually from 76.8 µM), most hits filed as inhibitors | 410,000 compounds, 0.12% hits | AID 624173; also: nearly all actives have a fitted effect of over 50% in size
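Luminescence from Kinase-Glo Plus, added after a 45-minute room-temperature reaction, served as the end-point read-out. The enzyme and substrate were preincubated with compound before ADP (130 uM final) initiated turnover. Concentration-effect curves came from normalized qHTS data.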
Of the large screens only hits and unclear results are named; the others gave an inactive call. Unless noted, calls follow the shape of the dose curve; as a rule, active = well fitted curve in the direction sought with a large enough effect; inconclusive = small, poorly fitted or top-dose-only effect, or another doubt; inactive = no such curve, though single readings can be large; an effect the other way counts as inactive or inconclusive.

Clc1ccccc1Cc1noc(CN2CCN(Cc3ccccn3)CC2)n1	Sm TGR block 18µM
CCOC(=O)/C(C#N)=C/c1cn(CCOc2ccc(OC)cc2)c2ccccc12	none
COP(=S)(OC)Oc1ccc([N+](=O)[O-])cc1	none (no result: Shiga inhibitor, Sm TGR block, LmPK inh, Cycloheximide cs, Tb PYK inh)
CCC(=O)Nc1cc2c(cc1Cl)-c1ccccc1C2	none (no result: Giardia FBPA inh, Shiga inhibitor, Sm TGR block, LmPK inh, Cycloheximide cs)
CC(C)CCNC(=O)NC(=O)COc1ccccc1C#N	Shiga inhibitor 30, Cycloheximide cs 19
CC[C@]12c3[nH]c4ccccc4c3CCN1C(=O)C(CC(=O)NCCCOC)C[C@@H]2C(=O)N1CCN(C(=O)c2ccco2)CC1 (some centres not stated)	none (no result: Giardia FBPA inh, Shiga inhibitor, Sm TGR block, LmPK inh, Cycloheximide cs)
O=C(O)CCN1CC2([N+](=O)[O-])C=CC(=O)C([N+](=O)[O-])(C1)C2CC(=O)c1ccccc1 (configuration not stated)	Giardia FBPA inh inconclusive, Sm TGR block 17.8µM
Cc1ccc(C#N)c(SCC(=O)Nc2nccs2)n1	Shiga inhibitor 68.3, Cycloheximide cs 52.6 (no result: Sm TGR block)
CCOC(=O)c1sc2nccc(N(C)C)c2c1N=CNOCc1ccccc1	Cycloheximide cs 15.9
CCCc1nc(Nc2nc3ccccc3o2)nc(C)c1C(=O)OCC	Shiga inhibitor 129, Cycloheximide cs 61
O=C(c1ccco1)N1CCN(Cc2ccc(Cl)cc2)CC1	Giardia FBPA inh inconclusive
NNC(=O)CNC(=O)c1ccccc1F	none
O=C(/C=C/c1ccc(/C=C/C(=O)Nc2ccc(C3=NCCN3)cc2)cc1)Nc1ccc(C2=NCCN2)cc1	none (no result: Sm TGR block, LmPK inh, Tb PYK inh)
C#CCOC(=O)Nc1ccc(OCC(F)(F)F)nc1	Shiga inhibitor 46, Cycloheximide cs 21
CCC(=O)Nc1cccc(SC)c1	none
COc1ccc2c(c1)C(=O)[C@@H](OC(=O)Nc1ccc(C)c(Br)c1)[C@H](c1ccc(OC)c(Br)c1)O2	none (no result: Shiga inhibitor, Sm TGR block, LmPK inh, Cycloheximide cs, Tb PYK inh)
S=c1nc(NCCc2ccccc2Cl)c2ccccc2[nH]1	Cycloheximide cs 26
O=C(Nc1ccc2c(c1)oc1ccccc12)c1ccc2c(c1)OCO2	Cycloheximide cs 45
O=C(Nc1ccnn1C1CCN(CCCc2ccccc2)CC1)c1ccccc1Cl	none (no result: Giardia FBPA inh)
O=C(N/N=C/c1ccc2c(c1)OCO2)c1cccc2ccccc12	none
Cn1cc(S(=O)(=O)N2CCCCCC2)cc1C(=O)NCc1ccc(Cl)cc1	none (no result: Giardia FBPA inh, Shiga inhibitor, LmPK inh, Cycloheximide cs)
Cc1cc(C(=O)NCC2CCCCC2)ccc1[N+](=O)[O-]	Shiga inhibitor 84, Cycloheximide cs 24
CCCCN1CCc2c([nH]c3c(C)cccc23)C1=O	Shiga inhibitor 69, Cycloheximide cs 42
Cc1ccc(-n2c(=O)c3cccnc3n2CC(=O)Nc2ccc(Br)cc2)cc1C	none (no result: Giardia FBPA inh, Shiga inhibitor, LmPK inh, Cycloheximide cs)
CCCCN(CC)CCNC(=O)c1cn(C)c(=O)c2c1c1ccccc1n2C	none
CCOc1ccc(N2CC(NC(=O)c3cc4ccccc4o3)CC2=O)cc1 (configuration not stated)	none (no result: Giardia FBPA inh, Shiga inhibitor, LmPK inh, Cycloheximide cs)
CNC(=O)C1CCC(Cn2c(=O)c3sccc3n(CC(=O)NCc3ccc(C)cc3)c2=O)CC1 (configuration not stated)	none (no result: Giardia FBPA inh, Shiga inhibitor, LmPK inh, Cycloheximide cs)
CC(Sc1nncn1C)C(=O)Nc1nnc(-c2ccccc2)s1 (configuration not stated)	Shiga inhibitor 46, Cycloheximide cs 23
CCOC(=O)C1(Cc2cccc(Cl)c2)CCCN(C(=O)c2c(CC)noc2C)C1 (configuration not stated)	Shiga inhibitor 24, Cycloheximide cs 41
COc1cccc(C(=O)CSc2nnnn2C2CCCCC2)c1	Shiga inhibitor 59, Cycloheximide cs 28
Cc1ccc(NC(=O)[C@@H](C)NC(=O)[C@@H]2Cc3ccccc3CN2)cc1	Cycloheximide cs 24.1 (no result: Giardia FBPA inh)
CCN(CC)C(=O)CSC(=Nc1ccccc1F)NC#N	Shiga inhibitor 73, Cycloheximide cs 22
CC(C)O/C(=N/S(=O)(=O)c1ccc(Cl)cc1)c1ccccc1	none (no result: Giardia FBPA inh, Shiga inhibitor, Sm TGR block, LmPK inh, Cycloheximide cs)
CCOc1ccc2[nH]c(=O)c(C(c3nnnn3Cc3ccco3)N3CCN(C)CC3)cc2c1 (configuration not stated)	Giardia FBPA inh 0.89µM, Shiga inhibitor 96, Sm TGR block inconclusive, Cycloheximide cs 29
O=[N+]([O-])c1cc(/C=N/Nc2nc3ccccc3[nH]2)c(O)cc1O	Giardia FBPA inh inconclusive, Shiga inhibitor 104, Cycloheximide cs 43
O=C(Nc1nccs1)c1ccc2ccccc2c1	Shiga inhibitor 79, Cycloheximide cs 52
